The values below come from PubChem BioAssay.

Experiment [1] in a line: HepG2 liver cancer cell viability effects, profiling panel, resazurin fluorescence, 24 h, PK04 Diversity Set (AID 1172). Further: test concentration not given here. The conditions noted are these: higher = more signal. A general note: Resazurin is reduced to fluorescent resorufin, in cell work by metabolically active cells.
Experiment [2] can be described thus: basal S. cerevisiae growth modulation, no modifier, primary screen, OD600, strain BY4716, 24 h, basal condition (AID 1173). Conditions: OD600, 24 h, higher = more signal, called active from +8 up or from −8 down.
The nature of experiment [3]: MM1S myeloma cell viability, profiling panel, resazurin fluorescence, basal, 24 h, PK04 Diversity Set (AID 1174).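 Further: MM1S multiple myeloma cell line; test concentration not given here.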 Conditions: higher = more signal, called active from +8 up or from −8 down.
Experiment [4] concerns the target Dihydroorotate dehydrogenase (quinone), mitochondrial (Plasmodium falciparum (isolate 3D7)) (UniProt Q08210). As to the kind of experiment: PfDHODH enzyme inhibitors, primary screen, biochemical, C-terminal His tag, absorbance 600 nm (AID 1175).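 Further: recombinant parasite enzyme with a five histidine tag at its C terminus; test concentration not given here.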 Conditions: DCIP absorbance 600 nm, higher = more signal, called active from +8 up or from −8 down.
Experiment [5] is described as follows: P. aeruginosa biofilm formation inhibitors, primary screen, strain PAO1, LB-PBS medium, absorbance 600 nm (AID 1176). Further: test concentration not given here. The conditions noted are these: P. aeruginosa PAO1 growth/biofilm, A600, 12 h; higher = more signal.
Experiment [6] can be described thus: S. cerevisiae RM11-1a growth modifiers, primary screen, strain RM11-1a, OD600, basal, 24 h (AID 1177).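 Further: cultures grown under basal conditions with no added stressor; test concentration not given here.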 Conditions: OD600, 24 h, higher = more signal, called active from +8 up or from −8 down.
Experiment [7] in a line: E. coli acrAB mutant growth effects, primary screen, E. coli filamentation inducers, strain DRC39, OD650, 24 h (AID 1178).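 Further: growth measured as culture turbidity by optical density at 650 nm; test concentration not given here.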 The conditions noted are these: higher = more signal, called active from +8 up or from −8 down.
Experiment [8] can be described thus: E. coli acrAB mutant growth effects, primary screen, E. coli filamentation inducers, strain DRC39, OD650, 48 h (AID 1179).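 Further: screen aims at cell division blockers that make cells filament.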 Conditions: E. coli DRC39 delta-acrAB growth, higher = more signal, called active from +8 up or from −8 down.
The nature of experiment [9]: RPMI8226 myeloma cell viability, profiling panel, resazurin fluorescence, basal, 24 h, PK04 Diversity Set (AID 1180).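 Further: RPMI8826 multiple myeloma cell line at 5000 cells per well; test concentration not given here.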 The conditions noted are these: higher = more signal.
The target of experiment [10] is E3 ubiquitin-protein ligase XIAP (Homo sapiens) (UniProt P98170). As to the kind of experiment: XIAP binders, primary screen, biophysical, small-molecule microarray, fluorescence 635 nm (AID 1181).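 Further: score merges 667 nm emission and signal to noise over triplicate slides.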 The conditions noted are these: small-molecule microarray binding, higher = more signal.

Activity calls are given as the source filed them. Unless noted, how the calls were made is not given here.

Dihydroorotate dehydrogenase (quinone), mitochondrial (Plasmodium falciparum (isolate 3D7)), sequence (Q08210 whole entry, looked up): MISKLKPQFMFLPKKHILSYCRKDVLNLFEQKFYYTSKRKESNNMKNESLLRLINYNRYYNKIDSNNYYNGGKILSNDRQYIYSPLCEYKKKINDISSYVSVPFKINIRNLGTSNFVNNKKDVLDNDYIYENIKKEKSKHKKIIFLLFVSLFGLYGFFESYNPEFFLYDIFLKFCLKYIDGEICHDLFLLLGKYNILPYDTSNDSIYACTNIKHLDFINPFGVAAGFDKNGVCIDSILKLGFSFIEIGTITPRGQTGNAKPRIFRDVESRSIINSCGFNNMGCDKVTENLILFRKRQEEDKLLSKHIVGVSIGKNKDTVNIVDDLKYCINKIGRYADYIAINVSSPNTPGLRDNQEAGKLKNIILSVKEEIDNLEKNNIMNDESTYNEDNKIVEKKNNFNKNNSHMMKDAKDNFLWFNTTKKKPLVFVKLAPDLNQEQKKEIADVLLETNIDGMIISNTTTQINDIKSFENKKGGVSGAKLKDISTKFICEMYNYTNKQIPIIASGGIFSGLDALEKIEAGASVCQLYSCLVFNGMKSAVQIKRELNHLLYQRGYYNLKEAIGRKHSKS
E3 ubiquitin-protein ligase XIAP (Homo sapiens), sequence (P98170 whole entry, looked up): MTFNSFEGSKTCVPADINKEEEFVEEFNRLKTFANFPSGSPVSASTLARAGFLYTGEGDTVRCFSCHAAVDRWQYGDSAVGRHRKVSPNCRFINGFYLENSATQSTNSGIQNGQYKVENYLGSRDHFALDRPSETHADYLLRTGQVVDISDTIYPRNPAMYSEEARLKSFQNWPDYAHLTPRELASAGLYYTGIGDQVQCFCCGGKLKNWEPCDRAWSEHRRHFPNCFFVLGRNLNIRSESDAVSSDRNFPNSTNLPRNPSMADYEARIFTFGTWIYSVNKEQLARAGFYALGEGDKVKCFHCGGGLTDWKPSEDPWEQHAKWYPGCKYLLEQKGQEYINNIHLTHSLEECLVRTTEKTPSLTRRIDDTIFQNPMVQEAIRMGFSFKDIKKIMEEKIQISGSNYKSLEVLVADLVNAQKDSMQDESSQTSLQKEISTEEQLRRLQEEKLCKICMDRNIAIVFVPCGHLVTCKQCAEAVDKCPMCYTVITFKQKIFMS

Take `COCCOC(=O)N1C(=O)[C@@]2(c3cc(C#CCCO)ccc31)[C@H](C(=O)N1CCc3cc(OC)c(OC)cc3C1)[C@H]1C(=O)O[C@H](c3ccccc3)[C@H](c3ccccc3)N1[C@@H]2c1ccc(OCCO)cc1`: the z-score in experiment [1] was 1.36; in experiment [2], 0.543 (inactive); in experiment [3], 0.665 (inactive); in experiment [5], 2.19 (inactive); in experiment [6], 0.0817 (inactive); in experiment [7] it was 0.443 (inactive). Moreover, the z-score in experiment [8] was 1.75 (inactive); in [9] it was 0.152. The values for the composite z-score in [4] and in experiment [10] were -1.45 (inactive) and -0.0412, respectively.

Regarding `C=C[C@@H](O)[C@H]1CC(c2ccccc2)=NO1`, the z-score was 0.0502 in [1]; -2.38 (inactive) in experiment [2]; 0.325 (inactive) in experiment [3]; -0.496 (inactive) in [5]; -0.2 (inactive) in experiment [6]; -0.105 (inactive) in experiment [7]. Moreover, the results for the z-score in [8] and in [9] were 0.194 (inactive) and 1.08, respectively. Further, the composite z-score in experiment [4] is -0.344 (inactive); in experiment [10], -0.0473.

With `CC(C)(C)OC(=O)CC[C@@]1(C(=O)N2CCCCC2)N=C(c2ccc(OCCCO)cc2)O[C@@H]1c1ccccc1CN=[N+]=[N-]`, the z-score was 0.613 in experiment [1]; 0.0243 (inactive) in experiment [2]; 0.053 (inactive) in experiment [3]; -0.223 (inactive) in [5]; 0.978 (inactive) in [6]; -0.366 (inactive) in [7]. Moreover, the figures for the z-score in experiment [8] and in experiment [9] were 0.831 (inactive) and 0.0127, respectively. In addition, the figures for the composite z-score in [4] and in [10] were 0.113 (inactive) and 0.183, respectively.

On to `CC(C)N1CC=CC23O[C@@H]4C=CCOC(=O)[C@@H]4[C@H]2C(=O)N(CCCCCCO)[C@@H]3C1=O` (stereo not given in full), for which the z-score in experiment [1] is 0.821; in experiment [2], 0.562 (inactive); in experiment [3], -0.581 (inactive); in experiment [5], 0.165 (inactive); in [6], -0.21 (inactive); in experiment [7] it was 0.412 (inactive). Moreover, the figures for the z-score in experiment [8] and in experiment [9] were 0.24 (inactive) and 0.704, respectively. Moreover, the composite z-score is -1.07 (inactive) in experiment [4] and 0.0342 in [10].

`O=C1O[C@H](c2ccccc2)[C@H](c2ccccc2)N2[C@H]1[C@@H](C(=O)N1CCN(c3ncccn3)CC1)[C@]1(C(=O)Nc3ccc(C#CCCO)cc31)[C@H]2c1ccccc1OCCO`: the z-score in experiment [1] is -0.141; in [2], 0.687 (inactive); in experiment [3] it was -0.31 (inactive); in experiment [5], 1.34 (inactive); in [6], 1.91 (inactive); in experiment [7] it was 0.156 (inactive). Further, the z-score in experiment [8] is 0.614 (inactive); in experiment [9], -1.36. The composite z-score in experiment [4] is -0.49 (inactive); in experiment [10] it was -0.16.

As for `CCCN1C(=O)[C@@H]2Cc3c([nH]c4ccccc34)[C@@H](c3cccc(O)c3)N2C1=O`, the z-score in experiment [1] was 0.944; in [2], 0.852 (inactive); in [3], 0.327 (inactive); in [5], 0.764 (inactive); in [6], 0.0696 (inactive); in experiment [7], 0.19 (inactive). Moreover, the z-score is 0.0246 (inactive) in experiment [8] and 0.0074 in experiment [9]. The values for the composite z-score in [4] and in [10] were -0.931 (inactive) and -0.313, respectively.

As to `CCOC(=O)C[C@H]1[C@H](OC(=O)Cc2ccc3c(c2)OCO3)[C@@H](NC(=O)c2ccccc2)c2cc(OCCCO)ccc2N1C(=O)c1ccccc1`, the z-score is -0.688 in experiment [1]; -0.271 (inactive) in experiment [2]; 0.103 (inactive) in experiment [3]; 0.0885 (inactive) in experiment [5]; 0.0859 (inactive) in [6]; 0.31 (inactive) in experiment [7]. Besides, the z-score in experiment [8] was 0.676 (inactive); in [9], -0.19. In addition, the figures for the composite z-score in experiment [4] and in experiment [10] were -1.11 (inactive) and -0.309, respectively.

For `CC1(C)[C@@H]2CC(C(O)C3C=CC4C(=O)N(c5ccccc5)C(=O)C4N3Nc3ccccc3F)=C[C@@H]1C2` (stereo not given in full), the z-score in [1] is 1.48; in experiment [2], -0.393 (inactive); in experiment [3] it was 0.941 (inactive); in [5], 0.16 (inactive); in experiment [6], -0.393 (inactive); in experiment [7] it was 0.018 (inactive). For the same compound, the z-score is 0.985 (inactive) in experiment [8] and -1.19 in experiment [9]. The results for the composite z-score in experiment [4] and in experiment [10] were 1.09 (inactive) and 0.18, respectively.

`Cc1ccc(S[C@]2(C(=O)NCC(C)C)CC(=O)N(C3CCCCC3)[C@@H]2c2ccc(CO)cc2I)cc1`: the z-score in [1] is 0.33; in [2], -1.05 (inactive); in experiment [3], 0.0989 (inactive); in experiment [5] it was -0.81 (inactive); in experiment [6], -0.115 (inactive); in experiment [7] it was 0.12 (inactive). In addition, the z-score in [8] was 0.598 (inactive); in [9], -0.693. In addition, the composite z-score in experiment [4] is -0.0804 (inactive); in experiment [10], -0.0559.

Take `CCCCC(O)C1C=CC2C(=O)N(Cc3ccccc3)C(=O)C2N1n1cnnc1` (stereo not given): the z-score in experiment [1] was -1.23; in experiment [2], 0.0393 (inactive); in [3], -0.748 (inactive); in experiment [5], 0.148 (inactive); in [6], -0.601 (inactive); in experiment [7], -0.395 (inactive). Further, the results for the z-score in experiment [8] and in [9] were -0.436 (inactive) and -0.409, respectively. Moreover, the composite z-score in experiment [4] is 0.504 (inactive); in [10] it was 0.0937.

Turning to `COc1ccc(C(=O)Nc2ccc3c(c2)[C@]2(O[C@@H](CCO)[C@H]([Si](C)(C)c4ccc(OC)cc4)[C@H]2C)C(=O)N3Cc2ccccc2)cc1`, the z-score was -1.9 in [1]; -2.35 (inactive) in [2]; -7.18 (inactive) in experiment [3]; 1.55 (inactive) in experiment [5]; 2.47 (inactive) in experiment [6]; 0.799 (inactive) in [7]. Moreover, the z-score in experiment [8] is -0.167 (inactive); in experiment [9], -2.51. Moreover, the composite z-score in [4] was -0.454 (inactive); in experiment [10], -0.165.

Turning to `CC(=O)NCCCC[C@@H]1NC(=O)[C@@H]2C[C@H](C(=O)NCCCC[N+](C)(C)C)[C@H](c3cccc(OCCO)c3)N2C1=O`, the z-score in [1] is -0.44; in experiment [2], 1.41 (inactive); in experiment [3], -1.56 (inactive); in [5], 0.876 (inactive); in experiment [6], 0.954 (inactive); in [7] it was -0.0845 (inactive). Besides, the z-score in experiment [8] was -0.629 (inactive); in [9], -0.803. The composite z-score in experiment [4] is -22.3 (active); in experiment [10], 0.142.

As to `CCCC[C@@H](O)C1=C(COc2ccccc2)Cn2c(=O)n(-c3ccccc3)c(=O)n2[C@H]1CO`, the z-score in [1] was -0.196; in [2] it was -4 (inactive); in experiment [3], 0.0088 (inactive); in experiment [5], 0.789 (inactive); in experiment [6] it was -3.57 (inactive); in [7], 1.36 (inactive). For the same compound, the z-score in experiment [8] was 0.0244 (inactive); in experiment [9] it was 0.539. The composite z-score in [4] is -1.05 (inactive); in experiment [10], 0.106.
